Values without a mark were called inactive. Records with an inconclusive call do not appear. The source made the active and inactive calls. Unless noted, calls come from the whole dose curve; as a rule, active = well fitted curve in the direction sought with a large enough effect in the repeat runs; inconclusive = weak or mixed curves; inactive = no such curve, though single readings can be large; an effect the other way counts as inactive or inconclusive.

Assay [1] has as its target Luciferin 4-monooxygenase (Photinus pyralis) (UniProt P08659). The assay is described as follows: qHTS assay to identify small molecule inhibitors of firefly luciferase (AID 1224835). Note: nearly all actives have a fitted effect of over 25% in size. Note: potency is the fitted concentration of half-maximal effect. In outline:
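Quantitative HTS format; KM concentrations of both substrates. Purified P. pyralis FLuc activity quantified from luminescence images.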
In general terms: Quantitative high-throughput screening tests each substance at several concentrations.

A short description of assay [2]: qHTS assay to identify small molecule agonists of the constitutive androstane receptor (CAR) signaling pathway - cell viability counter screen (AID 1224836). Note: % is set by controls: 0 for no effect and ±100 for the full control effect; nearly all actives have a fitted effect of over 45% in size. In outline:
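HepG2-CYP2B6-hCAR, 2500 cells/well, 4 h pre-incubation; cpd 15 conc + PK11195 0.75 uM final; 23 h, 37 C/5% CO2; CellTiter-Fluor, fluorescence.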

A short description of assay [3]: qHTS assay to identify small molecule antagonists of the constitutive androstane receptor (CAR) signaling pathway - cell viability counter screen (AID 1224837). Note: % is set by controls: 0 for no effect and ±100 for the full control effect; nearly all actives have a fitted effect of over 45% in size. Summed up: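 HepG2 cells stably expressing hCAR and a CYP2B6-2.2kb reporter were plated and pre-incubated 4 hr at 37 C/5% CO2, then given compounds at 15 concentrations plus 50 nM CITCO (final). After 23 hr, viability was read by CellTiter-Fluor fluorescence.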

The nature of assay [4]: qHTS assay to identify small molecule antagonists of the estrogen related receptor signaling pathway with the pleiotropic PPARgamma coactivator (PGC) from Tox21 10K library - cell viability counter screen (AID 1224840; active = well fitted cell-killing curve with a large enough effect in the repeat runs, not every such curve was filed as active; note: nearly all actives have a fitted effect of over 40% in size; note: potency is the fitted concentration of half-maximal effect). Summed up: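 PGC/ERR cells were seeded at 2,000 cells/well and left 6 hours at 37 C/5% CO2 before pin-tool addition of compounds in DMSO. After 17.5 hours at 37 C, CellTiter-Fluor was added and fluorescence read 30 minutes later.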

In assay [5] the target is Thyrotropin receptor (Homo sapiens) (UniProt P16473). Briefly: qHTS assay to identify small molecule agonists of the thyroid stimulating hormone receptor (TSHR) signaling pathway (AID 1224843; calls by dose curve; note: % is set by controls: 0 for no effect and ±100 for the full control effect; nearly all actives have a fitted effect of over 45% in size). In outline: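 Cell line HEK293 with TSHR; density 800/well. Exposure 30 min RT. Readout HTRF cAMP (cAMP-d2/anti-cAMP-cryptate), 1 h RT before reading.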
Assay [6] can be described thus: qHTS assay to identify small molecule agonists of H2AX (AID 1224845; active = well fitted activation curve with a large enough effect in the signal ratio in the repeat runs, not every such curve was filed as active; the % refers to the signal ratio; note: % is set by controls: 0 for no effect and ±100 for the full control effect). In outline: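 Wild-type CHO-K1 cells plated overnight, then exposed 3 hr at 37C to compounds at 15 concentrations (0.76% DMSO). Lysed, then HTRF anti-pH2AX(S139)-cryptate/anti-H2AX-d2 detection after 24 hr at room temperature; emissions 665 and 620 nm.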
A short description of assay [7]: qHTS RealTime-Glo MT Cell Viability Assay in HepG2 cells - 24 hour (AID 1224867). Note: nearly all actives have a fitted effect of over 50% in size. Note: potency is the fitted concentration of half-maximal effect. Summed up:
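Tox21 10K library screened in qHTS format on HepG2 cells carrying RealTime-Glo reagents. Compounds were added after a 5 h preincubation, and the luminescent signal from continuous culture was measured repeatedly during 40 h treatment.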

Assay [8] can be described thus: A CellTox Green Cytotoxicity Assay to monitor cytotoxicity in HEK293 cells - 0 hour (AID 1224869). Note: % is set by controls: 0 for no effect and ±100 for the full control effect; nearly all actives have a fitted effect of over 50% in size. Summed up:
(§1)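 HEK293 cells premixed with CellTox Green dye were seeded at 600 cells/well and left 5 h at 37 C/5% CO2 before pin transfer of 23 nL compound in DMSO. Fluorescence from dye bound to dead-cell DNA was read during 40 h treatment.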

The nature of assay [9]: qHTS RealTime-Glo MT Cell Viability Assay in HepG2 cells - 40 hour (AID 1224870). Note: nearly all actives have a fitted effect of over 50% in size. Note: potency is the fitted concentration of half-maximal effect. In outline:
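HepG2 cells mixed with RealTime-Glo MT reagents (NanoLuc plus cell-permeant prosubstrate) were seeded at 600 cells/well, incubated 5 h at 37 C/5% CO2, then pinned with compounds in DMSO; nonlytic luminescence tracked viability during 40 h treatment.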

Assay [10] in a line: A CellTox Green Cytotoxicity Assay to monitor cytotoxicity in HEK293 cells - 40 hour (AID 1224871). Note: % is set by controls: 0 for no effect and ±100 for the full control effect; nearly all actives have a fitted effect of over 45% in size. Summed up:
as §1

The target in assay [11] is Nuclear receptor subfamily 1 group I member 3 (Homo sapiens) (UniProt Q14994). The assay is described as follows: qHTS assay to identify small molecule antagonists of the constitutive androstane receptor (CAR) signaling pathway (AID 1224838). Note: % is set by controls: 0 for no effect and ±100 for the full control effect; nearly all actives have a fitted effect of over 40% in size. In outline:
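HepG2 cells stably co-transfected with hCAR and a CYP2B6-2.2kb luciferase reporter were seeded 4 h before compound addition at 15 concentrations. Cells were stimulated with 50 nM CITCO (final) for 24 h at 37 C; luciferase luminescence was then read.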

For assay [12] the target is unchanged. The assay is described as follows: qHTS assay to identify small molecule agonists of the constitutive androstane receptor (CAR) signaling pathway (AID 1224839).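 For activation: HepG2 cells stably carrying human CAR and a CYP2B6 luciferase reporter; % is set by controls: 0 for no effect and ±100 for the full control effect.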 Note: nearly all actives have a fitted effect of over 15% in size. Note: potency is the fitted concentration of half-maximal effect. In outline: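 HepG2-CYP2B6-hCAR cells, 2500/well, 4 h pre-incubation; compounds 15 conc.; PK11195 0.75 uM final; 24 h, 37 C/5% CO2; ONE-Glo luciferase read.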
The nature of assay [13]: qHTS assay to identify small molecule agonists of the hypoxia (HIF-1) signaling pathway - cell viability counter screen (AID 1224844; calls by dose curve; note: % is set by controls: 0 for no effect and ±100 for the full control effect; nearly all actives have a fitted effect of over 50% in size). In outline:
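HRE-bla ME-180 cells in medium with 0.5% dialyzed FBS were preincubated 5 hrs at 37C, exposed to compounds for 17 hrs, then viability was read as CellTiter-Glo luminescence after 30 min at room temperature, in the reporter wells.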

Assay [14] is described as follows: qHTS assay to identify small molecule agonists of H2AX - cell viability counter screen (AID 1224847; calls by dose curve; note: nearly all actives have a fitted effect of over 30% in size; note: potency is the fitted concentration of half-maximal effect). Summed up: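 Cells plated first: CHO-K1, 1000 per well in 10% FBS medium, incubated overnight at 37C. Then 15-point compound titration added (final DMSO 0.76%) for 3 hr. Finally CellTiter-Glo added and luminescence read.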
A short description of assay [15]: qHTS assay to identify small molecule antagonists of the estrogen related receptor signaling pathway with the pleiotropic PPARgamma coactivator (PGC) from Tox21 10K library (AID 1224841; call rule not given here). In outline: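 PGC/ERR reporter cells were seeded at 2,000 cells/well and held 6 hours at 37 C/5% CO2 before pin-tool addition of compounds in DMSO. After 18 hours at 37 C, One-Glo was added and luminescence read after 30 minutes at room temperature.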

Assay [16] is described as follows: qHTS assay to identify small molecule agonists of the estrogen related receptor signaling pathway with the pleiotropic PPARgamma coactivator (PGC) from Tox21 10K library (AID 1224842). Note: potency is the fitted concentration of half-maximal effect; nearly all actives have a fitted effect of over 15% in size. In outline:
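PGC/ERR reporter cells (NTP line) were seeded 2,000 per well, rested 6 h at 37 C/5% CO2, then pin-dosed with compounds in DMSO for 18 h at 37 C; luciferase read by One-Glo luminescence after 30 min at room temperature.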

Assay [17] in a line: qHTS assay to identify small molecule antagonists of the estrogen related receptor (ERR) signaling pathway from Tox21 library (AID 1224848). Note: nearly all actives have a fitted effect of over 50% in size. Note: potency is the fitted concentration of half-maximal effect. Summed up:
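Screening used an ERR reporter line supplied by NTP, exposed for 18 h at 37 C to library compounds delivered in DMSO. Signal was luciferase luminescence developed with ONE-Glo at room temperature for 30 min.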

Assay [18] is described as follows: qHTS assay to identify small molecule agonists of the estrogen related receptor (ERR) signaling pathway from Tox21 library (AID 1224849; calls by dose curve; note: % is set by controls: 0 for no effect and ±100 for the full control effect; nearly all actives have a fitted effect of over 15% in size). The following applies: ERR reporter cell line, ONE-Glo luciferase, 18 h; at 42.5 µM (top of the series). Summed up: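 ERR reporter cell line (NTP) seeded, rested 6 h at 37 C/5% CO2, then pinned with Tox21 compounds in DMSO. After 18 h at 37 C, ONE-Glo luciferase luminescence was read following 30 min at room temperature.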

Assay [19] can be described thus: qHTS RealTime-Glo MT Cell Viability Assay in HEK293 cells - 32 hour (AID 1224868). Note: nearly all actives have a fitted effect of over 50% in size. Note: potency is the fitted concentration of half-maximal effect. Summed up: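 Luminescence generated by NanoLuc from substrate produced by living HEK293 cells served as the viability signal. Each value reflects the reading at its stated time point during continuous 40 h compound exposure at 37 C.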
The nature of assay [20]: qHTS assay to identify small molecule agonists of the hypoxia (HIF-1) signaling pathway (AID 1224846; active = well fitted activation curve with a large enough effect in the signal ratio in the repeat runs, not every such curve was filed as active; the % refers to the signal ratio; note: % is set by controls: 0 for no effect and ±100 for the full control effect). Summed up:
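HRE-bla ME-180 cells (beta-lactamase reporter under hypoxia response element) were plated at 2,000 cells/well in medium with 0.5% dialyzed FBS, rested 5 hrs, then given compounds in DMSO for 17 hrs at 37C, 5% CO2. Reporter induction was read with CCF4-AM FRET substrate.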

Luciferin 4-monooxygenase (Photinus pyralis), sequence (P08659 whole entry, looked up): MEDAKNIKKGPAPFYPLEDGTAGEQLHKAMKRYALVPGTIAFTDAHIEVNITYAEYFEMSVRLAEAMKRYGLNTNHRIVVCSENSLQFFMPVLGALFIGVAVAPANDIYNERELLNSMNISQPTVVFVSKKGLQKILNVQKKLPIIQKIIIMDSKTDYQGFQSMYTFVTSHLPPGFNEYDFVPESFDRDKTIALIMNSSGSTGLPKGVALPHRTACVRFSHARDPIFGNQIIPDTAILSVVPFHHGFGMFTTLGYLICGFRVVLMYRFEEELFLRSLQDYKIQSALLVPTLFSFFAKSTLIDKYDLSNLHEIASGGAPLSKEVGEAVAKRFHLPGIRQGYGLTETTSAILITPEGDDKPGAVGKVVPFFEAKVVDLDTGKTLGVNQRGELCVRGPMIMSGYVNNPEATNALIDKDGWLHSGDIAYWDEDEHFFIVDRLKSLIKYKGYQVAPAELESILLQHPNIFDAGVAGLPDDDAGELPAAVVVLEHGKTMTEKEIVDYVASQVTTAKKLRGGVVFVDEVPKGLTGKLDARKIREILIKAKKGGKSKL
Nuclear receptor subfamily 1 group I member 3 (Homo sapiens), sequence (Q14994 whole entry, looked up): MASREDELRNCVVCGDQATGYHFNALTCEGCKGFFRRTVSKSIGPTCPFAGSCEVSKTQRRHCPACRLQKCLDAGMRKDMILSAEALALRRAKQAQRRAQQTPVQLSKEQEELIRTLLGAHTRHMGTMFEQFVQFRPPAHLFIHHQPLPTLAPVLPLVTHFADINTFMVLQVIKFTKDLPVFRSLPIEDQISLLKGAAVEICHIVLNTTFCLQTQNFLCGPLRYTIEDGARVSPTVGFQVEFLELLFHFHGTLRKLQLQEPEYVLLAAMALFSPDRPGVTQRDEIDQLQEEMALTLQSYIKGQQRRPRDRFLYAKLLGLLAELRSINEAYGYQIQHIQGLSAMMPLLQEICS
Thyrotropin receptor (Homo sapiens), sequence (P16473 whole entry, looked up): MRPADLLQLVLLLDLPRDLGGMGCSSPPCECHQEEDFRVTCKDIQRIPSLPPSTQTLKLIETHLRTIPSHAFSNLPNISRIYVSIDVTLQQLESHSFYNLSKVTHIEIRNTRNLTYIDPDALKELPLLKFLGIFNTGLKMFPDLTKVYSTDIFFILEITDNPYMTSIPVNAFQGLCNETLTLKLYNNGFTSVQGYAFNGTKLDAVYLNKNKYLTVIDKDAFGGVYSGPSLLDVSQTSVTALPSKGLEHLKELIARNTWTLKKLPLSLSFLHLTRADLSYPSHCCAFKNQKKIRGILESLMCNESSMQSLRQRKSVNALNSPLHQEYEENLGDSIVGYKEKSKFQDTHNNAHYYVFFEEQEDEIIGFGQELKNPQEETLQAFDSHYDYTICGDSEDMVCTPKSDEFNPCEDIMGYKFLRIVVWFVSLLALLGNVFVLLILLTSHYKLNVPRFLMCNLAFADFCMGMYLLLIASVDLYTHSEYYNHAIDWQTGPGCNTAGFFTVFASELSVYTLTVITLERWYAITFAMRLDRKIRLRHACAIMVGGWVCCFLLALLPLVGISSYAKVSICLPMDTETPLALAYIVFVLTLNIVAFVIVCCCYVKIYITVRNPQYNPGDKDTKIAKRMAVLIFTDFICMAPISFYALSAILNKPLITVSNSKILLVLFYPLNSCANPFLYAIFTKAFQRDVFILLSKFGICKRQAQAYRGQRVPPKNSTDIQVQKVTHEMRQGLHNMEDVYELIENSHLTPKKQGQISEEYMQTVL

As to `CN(C)CCOC(c1ccccc1)c1ccccc1`, the Potency entry in [1], in assay [2], in assay [3], in [4], in assay [5] and in assay [6] was “inactive” throughout. The Potency entry in assay [7], in [8], in [9] and in [10] was “inactive” throughout.
For `NC(=O)n1c(O)c(C(=O)c2cccs2)c2cc(Cl)ccc21`, the Potency in [1] was 30.9 µM (active); in assay [12] it was 13.3 µM (active). Further, the Potency entry in [11], in assay [5], in assay [13], in assay [14], in [7] and in assay [8] was “inactive” in each case. Also, in assay [9], the Potency entry is “inactive”.
On to `O=C(Nc1ncc([N+](=O)[O-])s1)c1cccs1`, for which the Potency in [1] was 3.09 µM (active); in assay [12], 1.33 µM (active); in assay [16], 841 nM (active); in assay [14], 24.7 µM (active). The Potency entry in assay [11], in [4], in assay [15], in assay [5], in assay [6] and in assay [17] was “inactive” throughout. In addition, the Potency entry in assay [7], in assay [19], in [8], in [9] and in [10] was “inactive” in each case. For the same molecule, the activity change, positive = activation in [18] was 14.6% (active).
As for `CN[C@H]1CC[C@@H](c2ccc(Cl)c(Cl)c2)c2ccccc21`, the Potency entry in [1], in assay [2], in assay [3], in assay [11], in assay [12] and in assay [15] was “inactive” throughout. Further, the Potency entry in [8] was “inactive”. Further, the Potency in [4] was 26.6 µM (active); in [17], 26.6 µM (active); in [7], 23.9 µM (active); in assay [19], 23.9 µM (active); in assay [9], 23.9 µM (active). Moreover, the activity change, positive = activation in [18] was -39%.
For `OC[C@H]1O[C@H](O[C@]2(CCl)O[C@H](CCl)[C@@H](O)[C@@H]2O)[C@H](O)[C@@H](O)[C@H]1Cl`, the Potency result in [1], in [2], in assay [3], in assay [4], in assay [5] and in assay [6] was “inactive” in each case. For the same molecule, the Potency result in assay [7], in assay [19], in [8], in [9] and in assay [10] was “inactive” each time. Further, the molecule was called inactive in [20].
Regarding `CCOC(N)=O`, the Potency entry in assay [1], in assay [2], in assay [3], in assay [4], in [5] and in assay [13] was “inactive” throughout. For the same molecule, the Potency result in assay [6], in assay [7], in [8], in [9] and in assay [10] was “inactive” each time. Moreover, the outcome in assay [20] was inactive.
For `C=C(C)C(=O)OCC(C)O` (stereo unspecified), the Potency result in [1], in assay [2], in [3], in assay [11], in [12] and in [4] was “inactive” throughout. Further, the Potency entry in assay [5], in [13], in assay [6], in assay [7], in [8] and in assay [9] was “inactive” throughout. In addition, the Potency entry in assay [10] was “inactive”. Moreover, in assay [20], the result was inactive.
